Measured values reported in PubChem BioAssay (NCI).
Where “and” joins values, the source holds several entries; their conditions need not be identical. Equal entries are not always repeated. About 79,000 compounds went through this panel and 15% of them were active in at least one assay; those are over-represented in the sample as a whole. The source holds several records for some structures; these can differ, active in one and inactive in another. Calls of active or inactive are those of the source. Rule as the data show it: active = growth inhibition above about 70%; inactive = the rest.

Columns and labels:
[1] = NCI Yeast Anticancer Drug Screen. Data for the rad50 strain (AID 155);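 also: 0% = growth of vehicle-only cultures of the same strain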; details: S. cerevisiae rad50 strain growth inhibition, stronger effect = higher value
Method in brief: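 Readout: growth inhibition relative to vehicle-treated cultures. Compound exposure was carried out in a genetically defined yeast strain deficient in DNA damage repair.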

[2] = NCI Yeast Anticancer Drug Screen. Data for the mec2-1 strain (AID 157); details: S. cerevisiae mec2-1 strain, stronger effect = higher value
Method in brief: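 Compounds were applied to mec2-1 yeast cells. Their growth was then compared with that of vehicle-treated cultures to give growth inhibition.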

[3] = NCI Yeast Anticancer Drug Screen. Data for the sgs1 mgt1 strain (AID 161);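 also: 0% = growth of cultures given vehicle only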; details: S. cerevisiae sgs1 mgt1 strain, stronger effect = higher value
Method in brief: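 Percent growth inhibition was derived by comparing compound-exposed mutant yeast with vehicle-exposed cultures. The strain carries alterations in DNA damage repair.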

[4] = NCI Yeast Anticancer Drug Screen. Data for the cln2 rad14 strain (AID 165);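 also: 0% = growth equal to vehicle treated cultures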; details: S. cerevisiae cln2 rad14 strain, stronger effect = higher value
Method in brief: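 Strain: cln2 rad14 yeast, altered in cell cycle control and DNA damage repair. Read-out: growth inhibition vs vehicle.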

[5] = NCI Yeast Anticancer Drug Screen. Data for the bub3 strain (AID 167); details: S. cerevisiae bub3 mutant strain, stronger effect = higher value
Method in brief: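 Readout: yeast growth inhibition, expressed relative to vehicle-only wells. The test organism is a mutant strain from a panel with lesions in DNA repair or checkpoint genes.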

[6] = NCI Yeast Anticancer Drug Screen. Data for the mlh1 rad18 strain (AID 175); details: S. cerevisiae mlh1 rad18 strain growth inhibition, stronger effect = higher value
Method in brief: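 A repair-deficient yeast strain is exposed to test compound, and growth is scored relative to vehicle-treated controls.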

[7] = at 5.0 µM (retest, dose inferred, filed as 0.5)
[8] = at 50.0 µM (retest, dose inferred, filed as 5.0)

SMILES | growth inhibition [1, 7] | growth inhibition [1, 8] | growth inhibition ([1]; at 50.0 µM) | growth inhibition [2, 7] | growth inhibition [2, 8] | growth inhibition ([2]; at 50.0 µM) | growth inhibition [3, 7] | growth inhibition [3, 8] | growth inhibition ([3]; at 50.0 µM) | growth inhibition [4, 7] | growth inhibition [4, 8] | growth inhibition ([4]; at 50.0 µM) | growth inhibition [5, 7] | growth inhibition [5, 8] | growth inhibition ([5]; at 50.0 µM) | growth inhibition [6, 7] | growth inhibition [6, 8] | growth inhibition ([6]; at 50.0 µM)
Clc1ccc(CNCCCNCc2ccc(Cl)cc2)cc1 | 80% (active) | 15% (inactive) | 27.8% (inactive) | 100% (active) | 31% (inactive) | 23% (inactive) | 67% (inactive) | 31% (inactive) | 50.4% (inactive) | 49% (inactive) | 13% (inactive) | 72% (active) | 91% (active) | 20% (inactive) | 27.3% (inactive) | 96% (active) | 13% (inactive) | 29.9% (inactive)
O=C(/C=C/c1ccccn1)c1ccccc1 | 4% (inactive) | 59% (inactive) | 9.35% (inactive) and 16.2% (inactive) | -13% (inactive) | 28% (inactive) | 40% (inactive) and 16.4% (inactive) | -1% (inactive) | 56% (inactive) | 44.7% (inactive) and 24.4% (inactive) | 5% (inactive) | 11% (inactive) | 7.2% (inactive) and 26.9% (inactive) | -5% (inactive) | 23% (inactive) | 47.2% (inactive) and 39.9% (inactive) | -1% (inactive) | 29% (inactive) | 80.7% (active) and 21.1% (inactive)
COC(=O)C1=COC(C)C2C[n+]3ccc4c([nH]c5ccccc54)c3CC12 (centres undefined) | 23% (inactive) | 25% (inactive) | -11.6% (inactive) and 6.35% (inactive) | 22% (inactive) | 25% (inactive) | -34% (inactive) and 31.9% (inactive) | 17% (inactive) | 38% (inactive) | -11.2% (inactive) and 17.6% (inactive) | 21% (inactive) | 30% (inactive) | -8.3% (inactive) and -15.8% (inactive) | 22% (inactive) | 35% (inactive) | -31.1% (inactive) and 38.2% (inactive) | 23% (inactive) | 39% (inactive) | -18.1% (inactive) and 43.3% (inactive)
Nc1cc2c(cc1[N+](=O)[O-])[nH]c1c(-c3ccccc3)nccc12 | 9% (inactive) | 97% (active) | 99.2% (active) | -5% (inactive) | 99% (active) | 96.4% (active) | 10% (inactive) | 99% (active) | 99.3% (active) | 1% (inactive) | 89% (active) | 99.1% (active) | 28% (inactive) | 98% (active) | 99.2% (active) | 2% (inactive) | 98% (active) | 98.9% (active)
O=C1OC(c2ccccc2)C(c2ccccc2)=C1c1ccccc1 (centres undefined) | -21% (inactive) | 91% (active) | -6% (inactive) | -18% (inactive) | 92% (active) | -2.8% (inactive) | -3% (inactive) | 91% (active) | 7.1% (inactive) | -2% (inactive) | 86% (active) | -29% (inactive) | 9% (inactive) | 91% (active) | 9% (inactive) | 4% (inactive) | 90% (active) | 3.65% (inactive)
OCc1ccccc1C(c1ccccc1)c1ccccc1 | 0% (inactive) | 98% (active) | 3.45% (inactive) | 9% (inactive) | 99% (active) | 64.7% (inactive) | -1% (inactive) | 70% (active) | 73% (active) | 8% (inactive) | 98% (active) | 5.85% (inactive) | 0% (inactive) | 99% (active) | 91% (active) | 6% (inactive) | 94% (active) | 84.1% (active)
O=C(c1ccc(Cl)cc1)C(O)c1ccc(Cl)cc1 (centres undefined) | -2% (inactive) and 10% (inactive) | 27% (inactive) and 74% (active) | 34.2% (inactive) | -9% (inactive) and -3% (inactive) | 14% (inactive) and 35% (inactive) | 12.4% (inactive) | -2% (inactive) and 4% (inactive) | 79% (active) and 82% (active) | 55.1% (inactive) | -8% (inactive) and 7% (inactive) | 67% (inactive) and 28% (inactive) | 36% (inactive) | -10% (inactive) and -1% (inactive) | 20% (inactive) and 45% (inactive) | 65.8% (inactive) | -6% (inactive) and -12% (inactive) | 53% (inactive) and 49% (inactive) | 62.3% (inactive)
CC1=CC(C)=Nc2ccc(Cl)cc2N1 | -2% (inactive) | 9% (inactive) | -1.1% (inactive) and 52% (inactive) | 2% (inactive) | 2% (inactive) | 11.4% (inactive) and 2.6% (inactive) | -4% (inactive) | -1% (inactive) | -5.1% (inactive) and 41% (inactive) | 1% (inactive) | 7% (inactive) | -15.9% (inactive) and -11.8% (inactive) | -2% (inactive) | -7% (inactive) | -2.9% (inactive) and 21.6% (inactive) | -2% (inactive) | 7% (inactive) | 9.35% (inactive) and 75.1% (active)
